Screens (PubChem BioAssay)
Abeta yeast res – A-beta toxicity reversal in yeast. yeast expressing A-beta42, growth rescue, OD600, 48 h; response scale: 0% DMSO, 100% iron-clioquinol control. Potency, µM (top dose mostly 46.1 µM), actives largely listed as activators. 0.063% of 410,000 active; note: nearly all actives have a fitted effect of over 55% in size
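Yeast A-beta toxicity model in growth medium with pinned compounds, 48 h at 30 C; growth read as absorbance at 600 nm. Normalized to FeCl3/clioquinol equimolar mix (positive) and DMSO (negative).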
aSyn rescue – alpha-synuclein toxicity inhibition in yeast; Yeast expressing alpha-synuclein, growth rescue, BacTiter-Glo, 24 h; Potency, µM (titrated, usually from 46.1 µM), without a hit: at the highest dose growth rescue (activation), actives largely listed as activators; 0.14% of 370,000 active; AID 652106; note: % of control where 0% means no effect; nearly all actives have a fitted effect of over 65% in size
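Rescue of yeast growth: cells expressing toxic alpha-synuclein, induced in galactose at OD600 0.02, incubated with compound 24 h at 30 C. ATP luminescence quantified growth; inhibitors of toxicity appear as activators.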
TDP-43 yeast inh – rescues yeast growth from TDP-43 toxicity. TDP-43 expressing yeast growth rescue, BacTiter-Glo, 24 h. AID 652104. Potency, µM (series often up to 46.1 µM), without a hit: at the top dose growth rescue (activation), actives largely listed as activators. 1.8% of 410,000 active; note: % of control where 0% means no effect; nearly all actives have a fitted effect of over 50% in size
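Growth rescue of TDP-43-toxic yeast measured as ATP luminescence (BacTiter-Glo). Cells grown to mid-log in raffinose, induced in galactose at OD600=0.02, exposed to compound 24 hr at 30 deg C.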
FUS yeast rescue – suppressors of FUS proteinopathy in yeast; S. cerevisiae FUS-expressing, growth rescue, OD600, 24 h; Potency, µM (titrated, usually from 76.6 µM), hits mostly activators; 0.24% of 390,000 active;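 note: plate controls were DMSO vehicle for no effect and reference control for full effect; nearly all actives have a fitted effect of over 55% in size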
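Absorbance at 600 nm, taken 24hr after compound addition, measured rescue of FUS-yeast growth at 30C. Induction used 2% galactose with seeding at OD 0.005. Controls: CP55940 from 92uM final, DMSO only.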
* hit, by the source's call; i = inactive; ? = inconclusive; · = no result shown. This is a sample that favours compounds with a hit; in the whole collection about 2.1% have one here. Calls come from the whole dose curve; as a rule, active = well fitted curve in the direction sought with a large enough effect; inconclusive = small, poorly fitted or top-dose-only effect, or another doubt; inactive = no such curve, though single readings can be large; an effect the other way counts as inactive or inconclusive. Potency is the fitted concentration of half-maximal effect.

SMILES	Abeta yeast res	aSyn rescue	TDP-43 yeast inh	FUS yeast rescue
CCn1c(=O)c2cc(C(=O)N(C)c3ccc(OC)cc3OC)sc2c2ccccc21	i	-1%	19%	2µM*
CC[C@]1(O)C[C@H]2CN(CCc3c([nH]c4ccccc34)[C@@](C(=O)OC)(c3cc4c(cc3OC)N(C=O)[C@H]3[C@@](O)(C(=O)OC)[C@H](OC(C)=O)[C@]5(CC)C=CCN6CC[C@]43[C@@H]65)C2)C1	·	1%	·	·
Cc1nc(N2CCN(C(=O)COc3ccccc3)CC2)c2c(C)c(C)sc2n1	i	-2%	16µM*	i
CN1C(=O)c2cc(NC(=O)Nc3ccccc3)ccc2OC[C@H]2O[C@@H](CC(=O)N[C@H]3CCN(Cc4ccccc4)C3)CC[C@@H]21	·	·	·	i
O=C(OCCN1CCN(C2CN(Cc3cn(Cc4ccccc4Cl)nn3)S(=O)(=O)C2)CC1)c1cc2ccccc2o1 (stereo not given)	·	·	·	i
CC(C)Oc1ccc(C(=O)OCC(=O)NC(=O)NC2CCCC2)cc1	?	17%	20µM*	i
Cc1nn(-c2ccccc2)c(OC(=O)c2cccs2)c1S(=O)(=O)c1ccccc1	i	3%	6%	i
Cc1ccc(O)c(Sc2cc(C)ccc2O)c1	?	?	22µM*	i
CC(=O)NC1CCCCN(Cc2cccc(F)c2)C1=O (stereo not given)	·	·	·	i
COc1ccc(-n2c(SCC(=O)Nc3ccc(S(=O)(=O)Nc4nccs4)cc3)nnc2-c2ccccc2)cc1	·	·	·	10µM*
COc1ccc(-c2csc(NC(=O)Cc3ccccc3F)n2)c(OC)c1	i	-7%	13µM*	i
CC(=O)n1nc(-c2ccccc2)cc1-c1ccccc1	i	17%	13µM*	i
Clc1ccc(-c2nn3c(-c4cc(-c5ccccc5)n[nH]4)nnc3s2)cc1	·	5%	·	·
CCOC(=O)c1ccc(N2C(=O)C3CC=CCC3C2=O)cc1 (stereo not given)	i	4%	-7%	i
CCCNC(=O)c1nnsc1S(=O)(=O)c1ccc(Cl)cc1	i	-68%	1.6µM*	i
Fc1ccc(Sc2nc(-c3ccccc3)nnc2C(F)(F)F)cc1	i	-1%	16%	i
CCOc1ccccc1C(=O)Nc1cc2c(cc1N1CCCCC1)n(C)c(=O)n2C	i	·	32µM*	i
Cc1ccc(-c2ccc(/C=C(\C#N)C(N)=S)n2C)cc1	i	-5%	0%	i
COc1ccc(N=C2SC(CC(=O)Nc3ccccc3)C(=O)N2CCc2ccccn2)cc1 (stereo not given)	i	-2%	21%	·
CCOC(=O)C1=C(C)NC(C)=C(C(=O)OCC)C1c1cccc([N+](=O)[O-])c1	i	13%	25µM*	i
CN(C(=O)c1cnc(N2CCN(c3ncccn3)CC2)c2ccccc12)c1ccc(Cl)cc1	?	11%	10µM*	i
Cc1noc(C)c1CSc1nc2ccccc2[nH]1	i	-7%	-3%	i
CCC(C)NC(=O)C1CCN(C(=O)c2cc3sccc3n2Cc2ccc(Cl)cc2)CC1 (stereo not given)	i	·	5%	i
Cc1ccc(C)c(NC(=O)C(=O)NCCc2csc3nc(-c4ccccc4C)nn23)c1	i	·	20%	i
COc1cc2nc(N3CCOCC3)nc(NC3CC3)c2cc1OC	·	-6%	·	·
SMILES	Abeta yeast res	aSyn rescue	TDP-43 yeast inh	FUS yeast rescue
Cc1cccc(N2CCN(C(=O)C3CCCN(C(=O)c4cc5sccc5n4C)C3)CC2)c1C (stereo not given)	i	·	0%	?
Cc1ccc(C(=O)NNC(=S)NC(=O)COc2ccccc2)cc1	?	?	14%	i
Cc1ccc(-c2nc3cccnc3o2)cc1NC(=O)COc1ccc(Cl)cc1C	i	-3%	12%	i
O=C(NCc1ccccc1)c1nc(S(=O)(=O)Cc2ccccc2)ncc1Cl	i	21%	10µM*	i
COc1ccc(/C=C/c2c([N+](=O)[O-])c(=O)n(C)c(=O)n2C)cc1OC	i	-9%	-14%	i
C=CCN1[C@H](CO)[C@H](c2ccc(Br)cc2)[C@@H]1C#N	·	·	·	i
CCCOc1ccc(-c2csc3ncn(Cc4ccc(C(=O)O)cc4)c(=O)c23)cc1	i	-60%	25µM*	i
CN(C(=O)c1ccccc1)C(=O)c1ccccc1	i	-3%	6%	i
COCC(=O)N1[C@H](CO)[C@@H](c2ccc(-c3cccnc3)cc2)[C@H]1CN(C)S(=O)(=O)c1ccccc1[N+](=O)[O-]	·	·	·	i
CC(=O)c1cnn(-c2ccccc2)c1C	i	-10%	-4%	i
Fc1ccc(NCc2nnc(SCc3ccccc3)o2)cc1	i	4%	?	i
COc1ccc(CCNC(=O)Cn2ncc3c2-c2cc(C)ccc2OC3)cc1	·	·	·	i
COc1ccccc1C(=O)O/N=C(\N)c1ccc(Cl)cc1	i	-42%	14µM*	i
COc1cc(NC(=O)c2cc3cc4ccc(C)cc4nc3o2)cc(OC)c1OC	i	·	12%	i
COc1cccc(C2CC(c3cccs3)=NN2C(=O)c2ccco2)c1O (stereo not given)	i	?	25µM*	i
CC1(C)CC2CC(C)(CN2C(=O)COC(=O)c2cc(Cl)cc(Cl)c2N)C1 (stereo not given)	i	7%	-10%	i
Cc1cc(C)c2c(n1)sc1c(N3CCCCC3)ncnc12	i	-9%	4%	i
CC(C)COc1ccc(C(=O)Nc2nnc(S(=O)(=O)N(C)Cc3ccco3)s2)cc1	i	·	25%	i
Cc1ccc(NCc2cccn2-c2nnc(N3CCC(C(=O)NCCC(C)C)CC3)s2)cc1	i	·	8%	?
O=C(c1ccco1)c1cn(CCOc2ccc(F)cc2)c2ccccc12	i	·	18µM*	i
COc1ccccc1N(O)C1CC(=O)N(c2ccc(Br)cc2)C1=O (stereo not given)	i	-10%	28µM*	?
Clc1ccc(OCc2nn3c(-c4ccco4)nnc3s2)cc1	i	-3%	18µM*	i
CCn1nnc2c(N3CCCC3)ncnc21	·	-3%	·	·
COc1ccc(C/C(=N\O)c2ccc(OC)cc2)cc1	i	3%	14µM*	i
Cc1ccc2c(c1)c1c(n2CC(O)Cn2c(C)nc3ccccc32)C(=O)CCC1 (stereo not given)	i	-1%	16%	i
SMILES	Abeta yeast res	aSyn rescue	TDP-43 yeast inh	FUS yeast rescue
C[C@H]1[C@@H](OC(=O)NCc2cccc(C(F)(F)F)c2)CC[C@@]23CCCN2C(=O)CCC[C@@H]13	·	·	·	i
COc1ccc(/C=C/C(=O)c2ccc[nH]2)c(OC)c1OC	i	0%	14µM*	i
COc1ccc(OCC(=O)Nc2ccccc2N2CCN(C)CC2)cc1	i	-5%	12%	i
COC(=O)c1sccc1NC(=O)Nc1cccc(Cl)c1Cl	i	0%	3%	i
Cc1nc2c(-c3ccccc3)c(C)nn2c(C)c1CCC(=O)N1CCN(c2ccccc2)CC1	i	·	13µM*	i
CC(C)c1ccc(NC(=O)COC(=O)[C@@H]2CCCN2C(=O)c2cccs2)cc1	i	11%	35µM*	?
S=C(Nc1ccc2nsnc2c1)NC1CCCCC1	i	-13%	13µM*	·
CC(=O)Nc1cc2c(cc1[N+](=O)[O-])-c1ccccc1C2=NO	i	8%	0%	·
Cc1ccc(-c2ccnc3c(Br)c(C)nn23)cc1	i	?	17%	i
